# Screen size: about 310,000 compounds; about 14,000 (4.5%) showed an effect of 50% or more. Effects have a minus sign here. The sample holds strong results, similar compounds and a random draw of the others, so the mix is not that of the screen.
# Molecular target: human ether-à-go-go-related gene (hERG) potassium channel (human, UniProt Q12809)
# Assay: primary screen, population patch clamp on CHO cells stably expressing hERG; higher = less effect of the substance
# 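Also: peak tail current of the secondary pulse compared with the same well before compound.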
# Sequence of human ether-à-go-go-related gene (hERG) potassium channel (Q12809 whole entry, looked up): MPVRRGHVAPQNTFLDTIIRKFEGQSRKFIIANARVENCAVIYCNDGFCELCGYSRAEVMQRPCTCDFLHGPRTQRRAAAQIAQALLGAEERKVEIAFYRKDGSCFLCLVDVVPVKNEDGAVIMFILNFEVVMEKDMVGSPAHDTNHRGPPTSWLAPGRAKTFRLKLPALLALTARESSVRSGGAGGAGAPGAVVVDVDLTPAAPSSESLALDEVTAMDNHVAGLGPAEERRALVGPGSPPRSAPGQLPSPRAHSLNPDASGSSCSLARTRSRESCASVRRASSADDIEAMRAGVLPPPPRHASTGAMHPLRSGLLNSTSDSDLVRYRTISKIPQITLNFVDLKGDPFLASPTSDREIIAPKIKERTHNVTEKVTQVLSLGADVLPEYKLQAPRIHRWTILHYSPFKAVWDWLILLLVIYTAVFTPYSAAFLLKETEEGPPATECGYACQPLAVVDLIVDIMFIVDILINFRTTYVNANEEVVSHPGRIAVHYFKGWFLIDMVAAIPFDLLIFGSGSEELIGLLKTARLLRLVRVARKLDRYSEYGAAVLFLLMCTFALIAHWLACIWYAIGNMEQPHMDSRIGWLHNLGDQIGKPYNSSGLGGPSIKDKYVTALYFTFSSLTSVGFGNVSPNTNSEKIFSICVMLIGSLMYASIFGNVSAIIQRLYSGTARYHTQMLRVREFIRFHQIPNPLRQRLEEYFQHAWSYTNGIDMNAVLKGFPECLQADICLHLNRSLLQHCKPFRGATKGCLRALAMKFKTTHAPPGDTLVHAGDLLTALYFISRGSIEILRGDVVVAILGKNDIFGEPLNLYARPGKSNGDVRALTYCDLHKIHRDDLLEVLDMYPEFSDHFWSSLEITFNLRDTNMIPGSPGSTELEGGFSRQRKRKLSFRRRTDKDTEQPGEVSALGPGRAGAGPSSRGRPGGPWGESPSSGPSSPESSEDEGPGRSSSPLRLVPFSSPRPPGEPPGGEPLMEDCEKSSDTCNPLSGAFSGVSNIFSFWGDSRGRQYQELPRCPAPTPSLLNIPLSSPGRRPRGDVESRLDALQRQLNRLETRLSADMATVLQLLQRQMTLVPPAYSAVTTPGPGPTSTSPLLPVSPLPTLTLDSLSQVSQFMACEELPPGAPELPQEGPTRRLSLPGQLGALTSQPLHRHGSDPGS
row,SMILES,"hERG current change (%, negative = inhibition) at 10uM"
1,O=C(OCCN=C1NS(=O)(=O)c2ccccc21)c1ccncc1,-1.44%
2,Cc1ccc(OCCn2c(C)nc3ccccc32)cc1,3.94%
3,CCOc1ccc2nc(NC(=O)C3CCN(C(=O)c4ccco4)CC3)sc2c1,10.1%
4,Cc1cc2nc(-c3ccc(SCC(=O)N4CCN(C(=O)c5ccco5)CC4)nc3)[nH]c2cc1C,2.64%
5,COc1cc(/C=C2/SC(=O)NC2=O)ccc1OC(=O)c1ccco1,-0.00422%
6,CC(C)C(C(=O)Nc1ccccc1F)N1C(=O)c2ccccc2C1=O (stereo not drawn),-3.78%
7,CCn1c(SCC(N)=O)nnc1-c1ccco1,3.15%
8,CC(=O)OC1COC(n2ccc3cc([N+](=O)[O-])ccc32)C(OC(C)=O)C1OC(C)=O (stereo not drawn),-12.2%
9,COc1ccccc1CN(CC(=O)NCc1ccc2c(c1)OCO2)C(=O)c1csnn1,-34.2%
10,O=C(COC(=O)c1ccc(O)cc1)Nc1cc(C(F)(F)F)ccc1N1CCOCC1,-25%
11,COc1ccc(S(=O)(=O)NCC2CCCN(Cc3ccccc3C)C2)cc1 (stereo not drawn),-12.3%
12,CC(=O)NC(Cc1ccc(F)c(F)c1)C(=O)NC1CCN(C(=O)c2ccc(Cl)cc2)CC1 (stereo not drawn),-56.9%
13,Cc1ccccc1NC(=O)c1oc(=O)c2ccccc2c1-c1ccccc1,-1.57%
14,CC(Sc1ccc([N+](=O)[O-])cn1)C(=O)Nc1nccs1 (stereo not drawn),-5.58%
15,Cc1cc(NCCCn2ccnc2)n2nc(C)c(-c3ccccc3)c2n1,-72.8%
16,CCCC(C)C1(CC)C(=O)NC(=Nc2ccc(F)cc2)NC1=O (stereo not drawn),17.5%
17,CCN1CCN(CCC(=O)Nc2ccc(F)c(F)c2)CC1,-17.1%
18,CSc1ccc(/C=N/n2c(C)cc(C)cc2=O)cc1,-2.09%
19,COc1ccccc1OCC(=O)NCC(C)NC(=O)COc1ccccc1OC (stereo not drawn),4.93%
20,CCCCn1c(=O)c(C(=O)OCC)c(O)c2ccccc21,2.18%
21,CN(CC(=O)Nc1ccc(C#N)cc1)Cc1ccc(Cl)cc1Cl,-66.8%
22,CC(Sc1nc(=O)cc(N)n1CCc1ccccc1)C(=O)NCc1ccccc1 (stereo not drawn),3.18%
23,CC(=O)O.CC(=O)Oc1ccc2c(c1)OC(c1ccccc1)CC21CC(C)(C)NC(=O)N1 (stereo not drawn),3.82%

row,SMILES,"hERG current change (%, negative = inhibition) at 10uM"
1,COc1ccc(/C=C2/CCc3ccccc3C2=O)cc1CN1CCOCC1,-59.6%
2,C/C(=N\Nc1nc(N2CCOCC2)nc(N2CCOCC2)n1)c1cccc([N+](=O)[O-])c1,-4.76%
3,COc1ccc(-c2nnc(NC(=O)C3CCCN3S(=O)(=O)c3cccs3)o2)cc1 (stereo not drawn),-3.47%
4,CC(=NCCN1CCN(C(C)=C2C(=O)c3ccccc3C2=O)CC1)C1=C(O)CC(C)(C)CC1=O,-50.5%
5,COc1ccccc1C(CNC(=O)c1ccco1)N1CCCC1 (stereo not drawn),1.23%
6,O=C(Nc1cccc(Cl)c1)c1nc[nH]c1C(=O)N1CCN(c2ccccc2)CC1,8.06%
7,C/C(=N\N1CCN(Cc2ccccc2)CC1)c1ccco1,-1.45%
8,O=C(O)CC(NS(=O)(=O)c1cccc2nsnc12)c1ccc(F)cc1 (stereo not drawn),-17.2%
9,CC(=O)c1cccc(NC(=O)/C(=C\c2ccco2)NC(=O)c2ccco2)c1,-64.3%
10,CN(C)Cc1nc2ccccc2c(=O)n1Cc1nc(-c2cc3ccccc3o2)cs1,9.3%
11,Cc1cc(=O)[nH]c(SCC(=O)NCCOc2ccccc2)n1,1.39%
12,Cc1ccc(NC(=O)c2cc([N+](=O)[O-])ccc2NCc2cccnc2)cc1,-82.7%
13,COC(=O)CCCC(=O)N1CCCC(CCC(=O)NCc2ccc(F)c(F)c2)C1 (stereo not drawn),0.17%
14,C[C@]12CC[C@H](O)C[C@H]1CC[C@@H]1C2CC[C@]2(C)[C@@H](C3=CC(=O)OC3)[C@@H](O)C[C@]12O (stereo partly drawn),21.1%
15,Clc1ccc(CSc2nnc(-c3ccccn3)n2Cc2ccco2)c(Cl)c1,-5.15%
16,O=C(Nc1ccnn1C1CCN(C/C=C/c2ccccc2)CC1)c1ccccc1,-73.7%
17,CCCCC1C(=O)N(c2ccccc2)N(c2ccc(O)cc2)C1=O (stereo not drawn),-9%
18,CCN(CCNC(=O)C1CCN(Cc2nc(-c3ccc(Cl)cc3)oc2C)CC1)c1ccccc1,-65.9%
19,CCOC(=O)N1CCN(C(=O)/C(=C/c2cccs2)NC(=O)c2cccs2)CC1,-45.7%
20,COc1ccc(Cl)cc1C(=O)Nc1ccncc1,-26.2%
21,CC1CN=C(Nc2ccccc2)S1 (stereo not drawn),7.23%
22,O=C(Nc1ccc(N2CCN(C(=O)c3cccs3)CC2)cc1)c1ccco1,17.7%

# Reference: paper PMC4336329 (PLoS ONE, 2015)
